Experimental data as given in PubChem BioAssay (Tox21).
Records with an inconclusive call do not appear. Active and inactive are the calls of the source. Unless noted, calls follow the shape of the dose curve; as a rule, active = well fitted curve in the direction sought with a large enough effect in the repeat runs; inconclusive = weak or mixed curves; inactive = flat fitted curve, though single readings scatter. Non-standard residues stand in square brackets, D forms with d. Residues, ends and D or L forms follow the SMILES beside them. pGlu = O=C1CC[C@@H](C(=O)O)N1; Thz = O=C(O)[C@@H]1CSCN1

What was measured:
[1] = qHTS assay to test for compound auto fluorescence at 535 nm (green) in HEK293 cells (AID 720680); details: green autofluorescence 485/535 nm; series mostly up to 46 µM
[2] = qHTS assay to test for compound auto fluorescence at 460 nm (blue) in HEK293 cell free culture (AID 720681); details: cell-free medium, autofluorescence 405/460 nm (blue); series mostly up to 46 µM
In short: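 Test compounds were pinned into cell-free culture medium (DMEM with 10% FBS) and fluorescence was read directly at Ex/Em 405/460 nm. Signals were expressed as fluorescence equivalents of triamterene, with DMSO vehicle as control.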

[3] = qHTS assay to test for compound auto fluorescence at 535 nm (green) in HEK293 cell free culture (AID 720682); details: cell-free medium, green autofluorescence 485/535 nm; series mostly up to 46 µM
In short: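 Intrinsic compound fluorescence is measured in culture medium containing 10% FBS, with excitation at 485 nm and detection at 535 nm, referenced to fluorescein.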

[4] = qHTS assay to test for compound auto fluorescence at 590 nm (red) in HEK293 cell free culture (AID 720683); details: cell-free medium autofluorescence, Ex540/Em590 red; series mostly up to 46 µM
In short: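 Tox21 10K library compounds were pinned into cell-free DMEM with 10% FBS and fluorescence was read at excitation 540 nm. Activity is expressed as Rose Bengal sodium equivalency.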

[5] = qHTS assay to test for compound auto fluorescence at 590 nm (red) in HepG2 cell free culture (AID 720684); details: cell-free medium autofluorescence, red 540/590 nm; series mostly up to 46 µM
In short: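 Readout: intrinsic compound fluorescence at 590 nm emission after 540 nm excitation, scaled to Rose Bengal sodium. Matrix was cell-free MEM with 10% FBS; DMSO vehicle wells served as control.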

[6] = qHTS assay to test for compound auto fluorescence at 460 nm (blue) in HepG2 cell free culture (AID 720685); details: Cell-free culture medium, blue autofluorescence 405/460 nm; series mostly up to 46 µM
In short: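 Cell-free plates of MEM plus 10% FBS received 23 nL compound or DMSO vehicle; blue-channel (405/460 nm) intensity scored against triamterene as reference fluorophore.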

[7] = qHTS assay to test for compound auto fluorescence at 535 nm (green) in HepG2 cell free culture (AID 720686); details: Cell-free medium, green autofluorescence 485/535 nm; series mostly up to 46 µM
[8] = qHTS assay to test for compound auto fluorescence at 460 nm (blue) in HepG2 cells (AID 720687); details: autofluorescence 405/460 nm, 1 h; series mostly up to 46 µM
In short: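 Cells (2,000/well in MEM with 10% FBS) attached overnight at 37 C, then were exposed to compound or DMSO for 1 hr at 37 C, 5% CO2. Fluorescence read at Ex/Em 405/460 nm, expressed as triamterene-equivalent signal.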

[9] = target: Glucocorticoid receptor (Homo sapiens) (UniProt P04150); experiment: qHTS assay to identify small molecule agonists of the glucocorticoid receptor (GR) signaling pathway (AID 720691; active = well fitted activation curve with a large enough effect in the signal ratio in the repeat runs, not every such curve was filed as active; the % refers to the signal ratio; also: potency is read from the fitted curve at half-maximal effect); details: GR-bla HeLa, beta-lactamase reporter ratio, 18 h; activation: at 62.4 µM (top of the series)
Chain of Glucocorticoid receptor (Homo sapiens) (P04150 whole entry, looked up): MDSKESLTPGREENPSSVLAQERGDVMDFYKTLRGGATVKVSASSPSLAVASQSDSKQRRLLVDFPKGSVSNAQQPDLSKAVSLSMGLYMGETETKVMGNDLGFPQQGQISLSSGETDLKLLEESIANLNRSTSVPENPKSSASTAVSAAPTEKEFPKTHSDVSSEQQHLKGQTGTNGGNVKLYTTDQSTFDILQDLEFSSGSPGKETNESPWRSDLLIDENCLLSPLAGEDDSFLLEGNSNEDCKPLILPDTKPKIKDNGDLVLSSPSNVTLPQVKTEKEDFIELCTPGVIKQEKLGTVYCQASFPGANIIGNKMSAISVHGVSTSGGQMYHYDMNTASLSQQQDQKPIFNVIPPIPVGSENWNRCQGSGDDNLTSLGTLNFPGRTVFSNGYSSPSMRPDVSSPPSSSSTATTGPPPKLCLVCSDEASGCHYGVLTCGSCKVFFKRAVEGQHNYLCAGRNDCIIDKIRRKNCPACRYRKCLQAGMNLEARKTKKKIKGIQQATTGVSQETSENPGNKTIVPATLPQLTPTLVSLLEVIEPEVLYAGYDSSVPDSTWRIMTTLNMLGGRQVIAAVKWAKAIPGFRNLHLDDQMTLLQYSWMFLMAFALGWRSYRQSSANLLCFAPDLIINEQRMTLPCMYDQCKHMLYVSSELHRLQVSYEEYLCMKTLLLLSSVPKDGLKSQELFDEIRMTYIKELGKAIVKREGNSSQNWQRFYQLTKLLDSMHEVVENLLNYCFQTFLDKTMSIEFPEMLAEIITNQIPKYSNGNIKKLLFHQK
In short: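 Compounds in DMSO, alongside positive controls, were added to GR-bla HeLa reporter cells and incubated 18 h at 37 C; GRE-driven beta-lactamase was detected by fluorescence after 2 h with FRET substrate at room temperature.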

[10] = target: Glucocorticoid receptor (Homo sapiens) (UniProt P04150); experiment: qHTS assay to identify small molecule antagonists of the glucocorticoid receptor (GR) signaling pathway (AID 720692; active = well fitted inhibition curve with a large enough effect in the signal ratio in the repeat runs, not every such curve was filed as active; the % refers to the signal ratio; also: potency is read from the fitted curve at half-maximal effect); details: GR-bla HeLa, beta-lactamase FRET ratio, dexamethasone-stimulated, 18 h; series mostly up to 58.5 µM
In short: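 In a 1536-well cell format, compounds were added 4 h after seeding GR-bla HeLa cells, together with dexamethasone at 5 nM final; reporter activity was measured by FRET-substrate fluorescence following 18 h at 37 C.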

Measured: Potency

O=S(=O)(O)Oc1ccc(C(c2ccc(OS(=O)(=O)O)cc2)c2ccccn2)cc1
inactive: [1] | [2] | [3] | [4] | [5] | [6] | [7] | [8] | [9] | [10]

CCN(CC)CCC(=O)N1c2ccccc2Sc2ccc(C(F)(F)F)cc21
active: [10] 23.9 µM
inactive: [1] | [2] | [3] | [4] | [5] | [6] | [7] | [8] | [9]

OC[C@@H](O)C(O)[C@H](O)CO
inactive: [1] | [2] | [3] | [4] | [5] | [6] | [7] | [8] | [9] | [10]

c1ccc2c(CCC3CCNCC3)c[nH]c2c1
inactive: [1] | [2] | [3] | [4] | [5] | [6] | [7] | [8] | [9] | [10]

CCC(=O)Oc1ccc2c(c1)CC[C@@H]1[C@@H]2CC[C@]2(C)[C@@H](OC(=O)CC)CC[C@@H]12
active: [10] 4.25 µM
inactive: [1] | [2] | [3] | [4] | [5] | [6] | [7] | [8] | [9]

O=C1NCCN1c1ncc([N+](=O)[O-])s1
inactive: [1] | [2] | [3] | [4] | [5] | [6] | [7] | [8] | [9] | [10]

C[Se]CCC(N)C(=O)O (stereo not given)
inactive: [1] | [2] | [3] | [4] | [5] | [6] | [7] | [8] | [9] | [10]

COc1cc2[nH]c(C)c(CCN3CCN(c4ccccc4)CC3)c2cc1OC
inactive: [1] | [2] | [3] | [4] | [5] | [6] | [7] | [8] | [9] | [10]

CCCCC/C=C\CCC(=O)N[C@H]1[C@H](Oc2c3cc4cc2Oc2ccc(cc2Cl)[C@@H](O[C@@H]2O[C@H](CO)[C@@H](O)[C@H](O)[C@H]2NC(C)=O)[C@@H]2NC(=O)[C@H](NC(=O)[C@@H]4NC(=O)[C@H]4NC(=O)[C@@H](Cc5ccc(c(Cl)c5)O3)NC(=O)[C@H](N)c3ccc(O)c(c3)Oc3cc(O)cc4c3)c3ccc(O)c(c3)-c3c(O[C@H]4O[C@H](CO)[C@@H](O)[C@H](O)[C@@H]4O)cc(O)cc3[C@@H](C(=O)O)NC2=O)O[C@H](CO)[C@@H](O)[C@@H]1O
inactive: [1] | [2] | [3] | [4] | [5] | [6] | [7] | [8] | [9] | [10]

CC1=C[C@H](O)CC(C)(C)[C@H]1/C=C/C(C)=C/C=C/C(C)=C/C=C/C=C(C)/C=C/C=C(C)/C=C/C1=C(C)C[C@@H](O)CC1(C)C
active: [10] 23.9 µM
inactive: [1] | [2] | [3] | [4] | [5] | [6] | [7] | [8] | [9]

O=C(O)CC/C=C\CC[C@@H]1[C@@H](N2CCCCC2)[C@@H](O)C[C@@H]1OCc1ccc(-c2ccccc2)cc1
inactive: [1] | [2] | [3] | [4] | [5] | [6] | [7] | [8] | [9] | [10]

O=C1NC(=O)[C@H]2[C@@H]1[C@@H]1C=C[C@H]2C1
inactive: [1] | [2] | [3] | [4] | [5] | [6] | [7] | [8] | [9] | [10]

CCCc1ccc(C(=O)O)cc1
inactive: [1] | [2] | [3] | [4] | [5] | [6] | [7] | [8] | [9] | [10]

FCOC(C(F)(F)F)C(F)(F)F
inactive: [1] | [2] | [3] | [4] | [5] | [6] | [7] | [8] | [9] | [10]

O=C(Nc1ccc(O)cc1)c1ccccc1O
inactive: [1] | [2] | [3] | [4] | [5] | [6] | [7] | [8] | [9] | [10]

CN1CCN(CCCN2c3ccccc3Sc3ccccc32)CC1
inactive: [1] | [2] | [3] | [4] | [5] | [6] | [7] | [8] | [9] | [10]

C=CCCCCCCCCC(=O)OC
inactive: [1] | [2] | [3] | [4] | [5] | [6] | [7] | [8] | [9] | [10]

C[C@]12CC[C@@H]3c4ccc(OS(=O)(=O)O)cc4CC[C@H]3[C@@H]1CCC2=O
inactive: [1] | [2] | [3] | [4] | [5] | [6] | [7] | [8] | [9] | [10]

c1ccc2cc(C3=NCCN3)ccc2c1
inactive: [1] | [2] | [3] | [4] | [5] | [6] | [7] | [8] | [9] | [10]

COc1cc2c(cc1OC)[C@@H](c1ccccc1)CN(C)CC2
inactive: [1] | [2] | [3] | [4] | [5] | [6] | [7] | [8] | [9] | [10]

CC(=O)Oc1c(C)cc(OCC(O)CNC(C)C)c(C)c1C (stereo not given)
inactive: [1] | [2] | [3] | [4] | [5] | [6] | [7] | [8] | [10]
active: [9] 21.3 µM

OCC(O)COc1ccc(Cl)cc1 (stereo not given)
inactive: [1] | [2] | [3] | [4] | [5] | [6] | [7] | [8] | [9] | [10]

O=C(O)c1cc2ccccc2c(Cc2c(O)c(C(=O)O)cc3ccccc23)c1O
inactive: [1] | [2] | [3] | [4] | [5] | [6] | [7] | [8] | [9] | [10]

CO[C@H]1C[C@@H]2CC[C@@H](C)[C@@](O)(O2)C(=O)C(=O)N2CCCC[C@H]2C(=O)O[C@H]([C@H](C)C[C@@H]2CC[C@@H](OCCO)[C@H](OC)C2)CC(=O)[C@H](C)/C=C(\C)[C@@H](O)[C@@H](OC)C(=O)[C@H](C)C[C@H](C)/C=C/C=C/C=C/1C
active: [10] 7.56 µM
inactive: [1] | [2] | [3] | [4] | [5] | [6] | [7] | [8] | [9]

CCOC(=O)[C@H](CS)NCCN[C@@H](CS)C(=O)OCC
inactive: [1] | [2] | [3] | [4] | [5] | [6] | [7] | [8] | [9] | [10]

N[C@@H](C(=O)N[C@@H]1C(=O)N2C(C(=O)O)=C(CSc3cn[nH]n3)CS[C@H]12)c1ccc(O)cc1
inactive: [1] | [2] | [3] | [4] | [5] | [6] | [7] | [8] | [9] | [10]

O=C(OCCO)c1ccccc1O
inactive: [1] | [2] | [3] | [4] | [5] | [6] | [7] | [8] | [9] | [10]

O=P(O)(O)C(O)(Cc1cnc2ccccn12)P(=O)(O)O
inactive: [1] | [2] | [3] | [4] | [5] | [6] | [7] | [8] | [9] | [10]

CC1(C)N=C(N)N=C(N)N1c1ccc(Cl)cc1
inactive: [1] | [2] | [3] | [4] | [5] | [6] | [7] | [8] | [9] | [10]

CC1CS(=O)(=O)CCN1/N=C/c1ccc([N+](=O)[O-])o1 (stereo not given)
inactive: [1] | [2] | [3] | [4] | [5] | [6] | [7] | [8] | [9] | [10]

O=C1CC[C@@H](C(=O)N2CSC[C@H]2C(=O)O)N1 ([pGlu]-[Thz]-OH)
inactive: [1] | [2] | [3] | [4] | [5] | [6] | [7] | [8] | [9] | [10]

O=C(O)c1nc(=O)[nH]c(=O)[nH]1
inactive: [1] | [2] | [3] | [4] | [5] | [6] | [7] | [8] | [9] | [10]

CO[C@@H]1[C@@H](O[C@@H]2O[C@H](C)[C@@H](O[C@H]3C[C@@](C)(O)[C@@H](O)[C@H](C)O3)[C@H](N(C)C)[C@H]2O)[C@@H](CC=O)C[C@@H](C)[C@@H](O[C@@H]2CC[C@H](N(C)C)[C@@H](C)O2)/C=C/C=C/C[C@@H](C)OC(=O)C[C@H]1O
inactive: [1] | [2] | [3] | [4] | [5] | [6] | [7] | [8] | [9] | [10]

CCCC(=O)Nc1ncnc2c1ncn2[C@@H]1O[C@@H]2COP(=O)(O)O[C@H]2[C@H]1OC(=O)CCC
inactive: [1] | [2] | [3] | [4] | [5] | [6] | [7] | [8] | [9] | [10]

CO[C@H]1O[C@@H]2O[C@@]3(C)CC[C@H]4[C@H](C)CC[C@@H]([C@H]1C)[C@@]24OO3
inactive: [1] | [2] | [3] | [4] | [5] | [6] | [7] | [8] | [9] | [10]

CCCCCCCCCCCCCCCCCC(=O)OCCO
inactive: [1] | [2] | [3] | [4] | [5] | [6] | [7] | [8] | [9] | [10]

CCCCc1cc2c(=O)c(C(=O)OC)c[nH]c2cc1OCc1ccccc1
inactive: [1] | [2] | [3] | [4] | [5] | [6] | [7] | [8] | [9] | [10]

COC(=O)CC[C@H](N)C(=O)O
inactive: [1] | [2] | [3] | [4] | [5] | [6] | [7] | [8] | [9] | [10]

C[N+]1(C)CCN(CC(O)(c2ccccc2)C2CCCCC2)CC1 (stereo not given)
inactive: [1] | [2] | [3] | [4] | [5] | [6] | [7] | [8] | [9] | [10]
